# A selection: hits, their analogues and other compounds. The true share with any hit is near 8.9%.
# KB-3-1 tox = qHTS assay for MDR1-selective chemotherapeutics: Primary screen using the parental adenocarcinoma cell KB-3-1; Potency, µM (doses to about 46.1 µM), actives largely listed as cytotoxic; KB-3-1 viability, CellTiter-Glo ATP luminescence, 72 h; AID 1347075, 2019; hit rate 1.4% among 400,000; note: potency is the fitted concentration of half-maximal effect; % is set by controls: 0 for no effect and ±100 for the full control effect; nearly all actives have a fitted effect of over 60% in size
#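 Cytotoxicity measured as CellTiter-Glo luminescence after 72 h at 37 C. Compound titrations were pinned onto drug-naive KB-3-1 parental adenocarcinoma cells grown in DMEM with 10% FBS, and normalized data fitted to concentration-response curves.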
# MCF10A rerep = A quantitative high throughput screen for small molecules that induce DNA re-replication in MCF 10a normal breast cells; hit rate 2.9% among 350,000; AID 624296, 2012; MCF 10A DNA re-replication, Hoechst nuclear intensity, 48 h; Potency, µM (doses to about 46.1 µM), for the others: at the highest dose activity, positive = re-replication, most hits filed as activators; note: potency is the fitted concentration of half-maximal effect; % of control where 0% means no effect; nearly all actives have a fitted effect of over 50% in size
# DRD3 agonist = qHTS of D3 Dopamine Receptor Agonist: qHTS. D3R DiscoveRx beta-arrestin cells, luminescence, 90 min. max activation, %. D(3) dopamine receptor (Homo sapiens), P35462. hit rate 0.58% among 410,000; in the data active = max activation above about 30%; note: 0% is about no effect
# Target sequence (P35462 whole entry, looked up): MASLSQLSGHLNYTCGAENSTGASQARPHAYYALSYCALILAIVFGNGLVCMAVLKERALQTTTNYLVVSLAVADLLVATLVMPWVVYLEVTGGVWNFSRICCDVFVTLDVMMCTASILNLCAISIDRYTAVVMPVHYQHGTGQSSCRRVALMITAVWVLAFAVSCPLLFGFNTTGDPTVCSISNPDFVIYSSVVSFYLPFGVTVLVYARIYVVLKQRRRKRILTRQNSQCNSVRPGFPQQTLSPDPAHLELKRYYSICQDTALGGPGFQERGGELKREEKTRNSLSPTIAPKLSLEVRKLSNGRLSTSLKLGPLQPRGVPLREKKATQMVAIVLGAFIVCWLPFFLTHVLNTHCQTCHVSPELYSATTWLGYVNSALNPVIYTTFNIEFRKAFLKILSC
#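 Agonist-mode cell screen: cells plated at 1500/well and incubated overnight at 37 °C, then exposed to library compounds for 90 min at 37 °C. Detection reagent was added for 30–60 min at room temperature, and luminescence was read.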
# D3 antag = qHTS of D3 Dopamine Receptor Antagonist: qHTS; D(3) dopamine receptor (Homo sapiens), P35462; D3R cells, DiscoveRx beta-arrestin luminescence, antagonist mode; stronger effect = lower value; max response, negative = inhibition, %; hit rate 2.5% among 360,000; AID 652054, 2013; in the data active = max response below about -50%; inconclusive = no clear call, values can overlap the other calls; note: % is set by controls: 0 for no effect and ±100 for the full control effect
#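 Cells expressing the human receptor were seeded at 1500 cells/well, incubated overnight at 37 degrees C in 5% CO2, then exposed to library compounds with dopamine controls for 90 minutes at 37 degrees C before luminescent detection.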
# KB-V1 cytotox = qHTS assay for MDR1-selective chemotherapeutics: Primary screen using the drug-selected MDR subline cells KB-V1. KB-V1 MDR cells viability, CellTiter-Glo, 72 h. Potency, µM (series often up to 46.1 µM), hits mostly cytotoxic. hit rate 3.4% among 400,000. AID 1347076, 2019; note: potency is the fitted concentration of half-maximal effect; % is set by controls: 0 for no effect and ±100 for the full control effect; nearly all actives have a fitted effect of over 60% in size
#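 Compound-treated KB-V1 multidrug-resistant cells, 72 h, 37 degrees C; viability by CellTiter-Glo. Fitted qHTS curves give the values.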
# SW480 rerep = A quantitative high throughput screen for small molecules that induce DNA re-replication in SW480 colon adenocarcinoma cells | hit rate 1.8% among 340,000 | Potency, µM (highest dose often 46.1 µM), inactives show at the highest dose re-replication activation, actives largely listed as activators | SW480 DNA re-replication, Hoechst DNA content imaging, 48 h | AID 624297, 2012; note: potency is the fitted concentration of half-maximal effect; % of control where 0% means no effect; nearly all actives have a fitted effect of over 55% in size
#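 250 cells/well; 23 nL cpd via pin tool; 48 hr, 37 C, 5% CO2; Hoechst 40 min; imager read of total nuclear intensity, ex 405/em 500-530 nm.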
# * marks the source's active call; other numbers are inactive results; i = inactive; ? = inconclusive; / = no result shown; [ ] = dose if it differs, or a comment. Unless noted, calls come from the whole dose curve; as a rule, active = well fitted curve in the direction sought with a large enough effect; inconclusive = small, poorly fitted or top-dose-only effect, or another doubt; inactive = no such curve, though single readings can be large; an effect the other way counts as inactive or inconclusive.
SMILES,KB-3-1 tox,MCF10A rerep,DRD3 agonist,D3 antag,KB-V1 cytotox,SW480 rerep
Cc1c(O)ccc2c(CC(=O)N[C@@H](Cc3ccccc3)C(=O)O)cc(=O)oc12,i,23µM*,-4,-6,i,?
CC1CCN(c2ccccc2NC(=S)NC(=O)c2cccs2)CC1,i,10µM*,-6,-58*,i,-2%[9.22 µM]
CCOc1ccc(-c2cc(-c3nc(-c4ccc(C)cc4)no3)[nH]n2)cc1,i,/,-12,/,i,/
Cc1ccc(NC(CNS(=O)(=O)c2ccc(Cl)cc2)c2ccccc2)cc1 (centres undefined),?,?,3,-15,?,5%
CC1CCN(CCOc2ccc(OCc3ccccc3)cc2)CC1,i,?,-13,-7,15µM*,0%
COc1cccc(OC)c1C(=O)Nc1ccc(-c2nc3ncccc3o2)cc1,i,/,4,/,i,/
Nc1nc(-c2ccccn2)nc(N)c1Cc1ccc(Cl)cc1Cl,?,?,-17,-26,?,10µM*
Cc1nnc(-c2cccc(Br)c2)c2cn(-c3ccccc3)nc12,?,?,1,55,?,-3%
OCCNCCOCCOc1ccccc1-c1ccccc1,i,4%,-4,-16,i,12%
Cc1ccc2c(C)nc(Nc3nc(CSc4nc5ccccc5s4)cc(=O)[nH]3)nc2c1,i,-1%,-16,0,i,3%
O=C(Nc1cccc2c1C(=O)NC2=O)c1ccccc1[N+](=O)[O-],i,18%,-3,19,i,21µM*
Cc1ccccc1OCC(=O)Nc1ccc(C(=O)OCc2cc(=O)n3c(C)csc3n2)cc1,/,/,-15,/,/,/
Cc1ccc(C)c(N(C(=O)c2nsc(Cl)c2Cl)C(C(=O)NC2CCCC2)c2ccc(O)cc2)c1 (centres undefined),21µM*,11%,-15,-62*,?,17%
CCN(CC)CCOC(=O)c1cccc(Br)c1,i,-7%,-15,-58*,i,-12%
Cc1cccc(-n2ccnc2SCC(=O)Nc2ccccc2C(F)(F)F)c1,i,/,-6,/,?,/
O=C(NCCN1C(=O)S/C(=C\c2cccnc2)C1=O)c1cc(S(=O)(=O)N2CCOCC2)ccc1F,i,17%,6,-2,i,2.1µM*
COC(=O)C(NC(=O)c1ccccc1C)(Nc1ncc(S(=O)(=O)c2ccc([N+](=O)[O-])cc2)s1)C(F)(F)F (centres undefined),?,?,-7,-77*,?,0%
O=C1c2ccccc2NC(c2ccc3c(c2)OCO3)N1Cc1ccco1 (centres undefined),i,/,/,/,i,/
O=c1[nH]nc(Br)c(=O)n1C(c1ccccc1)c1ccccc1,?,0%,1,-20,23µM*,2%
CC(=O)c1c(C)[nH]c(C(=O)NNC(=O)COc2cc(C)ccc2C(C)C)c1C,i,1%,-1,1,i,?
CCCCCCCCN1C(=O)[C@H](CC(=O)N2CCSCC2)C[C@@]2(C(=O)OCC)CCCC=C12,?,/,-13,-20,23µM*,/
O=c1c2sc3ccccc3c2n(Cc2ccccc2F)c(=O)n1Cc1ccccc1,i,/,-10,/,i,/
CC(C)(C)n1ncc2c(=O)n(CC(=O)OCc3ccccc3)cnc21,i,10%,5,?,i,-8%
CN1CCN(c2ccc([N+](=O)[O-])c(-n3nc(-c4ccccc4)c4ccccc4c3=O)c2)CC1,?,-1%,2,-53*,13µM*,9%
COc1cccc2c1C(=O)/C(=C\c1ccc(N(C)C)cc1)C2,i,/,/,/,?,/
NNC(=O)c1ccc(Cn2cc(Br)cn2)o1,i,-2%,0,5,i,-18%
CC(C)(C)n1nnnc1C(c1ccccc1)N1CCCN(Cc2ccc(F)cc2)CC1 (centres undefined),i,/,-13,-105*,?,/

# Screens deposited in PubChem BioAssay by National Center for Advancing Translational Sciences (NCATS).
